Source: PubChem BioAssay
Values without a mark were called inactive. The rule behind the calls is not given here.

biological target: Pantothenate synthetase (Mycobacterium tuberculosis (strain ATCC 25618 / H37Rv)) (UniProt P9WIL5); assay: Recombinant Mtb pantothenate synthetase (PanC) inhibitors, coupled enzyme, confirmatory (AID 375); settings: coupled enzyme assay; at 10 µM, hits give high values;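 note: 0% = full reaction with vehicle and 100% = no enzyme background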
Sequence (P9WIL5 whole entry, looked up): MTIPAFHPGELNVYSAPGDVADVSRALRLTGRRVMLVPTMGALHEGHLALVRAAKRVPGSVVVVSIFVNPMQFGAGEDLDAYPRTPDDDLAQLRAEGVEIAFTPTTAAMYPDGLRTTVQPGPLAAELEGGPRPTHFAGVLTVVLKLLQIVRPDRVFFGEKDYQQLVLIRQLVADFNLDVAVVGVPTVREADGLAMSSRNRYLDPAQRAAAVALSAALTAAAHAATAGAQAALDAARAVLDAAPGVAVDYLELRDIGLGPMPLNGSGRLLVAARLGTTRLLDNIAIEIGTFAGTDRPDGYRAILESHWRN

| SMILES | inhibition [%] |
| --- | --- |
| O=C(CSc1nnc(Cn2c(=O)sc3ccccc32)n1-c1ccccc1)NCC1CCCO1 (stereo not given) | 0 |
| Cn1c(=O)c(=O)n(C)c2cc(S(=O)(=O)CCC(=O)N3CCOCC3)ccc21 | 0 |
| CNC(=O)CC(C(=O)O)c1ccc(OC(C)C)cc1 (stereo not given) | 0 |
| CCc1nnc(NC(=O)C2CCCN2S(=O)(=O)c2ccc(C)cc2)s1 (stereo not given) | 2 |
| CCOC(=O)c1ccccc1NC(=O)c1ccc2c(=O)n3c(nc2c1)CCCCC3 | 0 |
| CCN(CC)S(=O)(=O)N1CCC(C(=O)NCC2COc3ccccc3O2)CC1 (stereo not given) | 1 |
| COc1cccc(N2C(=O)C(O)=C(C(C)=O)C2c2ccc(OC)c(OC)c2)c1 (stereo not given) | 0 |
| COc1ccc(NC(=O)N2CCC(O)(c3cccnc3)CC2)c(OC)c1 | 3 |
| CC(C)OC(=O)c1ccc(NC(=O)C2C3CC4OC(=O)C2C4C3)cc1 (stereo not given) | 7 |
| CCc1oc2ccccc2c1C(=O)c1cc(Br)c(O)c(Br)c1 | 0 |
| CCCOc1ccc2nc(NC(=O)OC)[nH]c2c1 | 0 |
| O=C(CN1CCN(Cc2ccccc2)CC1)NCC1COc2ccccc2O1 (stereo not given) | 0 |
| Cn1c(SCC(=O)N2CCN(c3cccc(Cl)c3)CC2)nnc1-c1ccncc1 | 0 |
| CCOc1ccccc1NC(=O)NC1CCN(CC(=O)Nc2ccc3c(c2)OCCO3)CC1 | 0 |
| O=C(CN1C(=O)c2cccc3cccc1c23)N1CCN(c2ccccc2)CC1 | 0 |
| O=C(Nc1nccs1)c1cccc(NC(=O)C2CC2)c1 | 6 |
| CCCC1(C(=O)OCC)NC(c2ccc(N(C)C)cc2)C2C(=O)N(c3ccccc3)C(=O)C21 (stereo not given) | 0 |
| COc1ccccc1C(=O)OCn1nnc2ccccc2c1=O | 0 |
| Cc1cc(C)c(C)c(S(=O)(=O)Nc2ccc(O)cc2)c1C | 10 |
| COC(=O)c1cccc(Nc2cc(C)nc(-c3ccccc3O)n2)c1 | 1 |

| SMILES | inhibition [%] |
| --- | --- |
| O=C(CSCc1n[nH]c(=O)[nH]1)NCCOc1cccc(Oc2ccccc2)c1 | 1 |
| CCC(=O)N1CCN=C1SCc1ccc(Cl)cc1 | 0 |
| CCc1nc(N)c(C#N)c(-c2ccncc2)c1C | 0 |
| O=C(NC1CCCCC1)C(c1ccccc1)N(Cc1ccco1)C(=O)Cn1cnc2ccccc21 (stereo not given) | 0 |
| COc1ccc2c(c1)cc(C(=O)O)n2C | 6 |
| CCOc1cc2[nH]c(=O)n(CCCCC(=O)N3CCCCCC3)c(=O)c2cc1OCC | 2 |
| CCOc1ccc(S(=O)(=O)n2c(C)nc3ccccc32)cc1 | 0 |
| O=C(NCN1CCCCC1)c1cnccn1 | 0 |
| CN1CCCN(CC(O)COCc2cccs2)CC1 (stereo not given) | 0 |
| CCn1nnnc1SCC(=O)Nc1nnc(C(C)C)s1 | 3 |
| CCCn1c(NCc2cc(C)ccc2O)nc2ccccc21 | 0 |
| Cc1nc2c(-c3ccccc3)c(C)nn2c(C)c1CCC(=O)NCc1ccco1 | 2 |
| CCc1nn(CC(=O)N2CCN(Cc3ccc4c(c3)OCO4)CC2)c(=O)c2cc3occc3n12 | 5 |
| CSCC[C@@H](Nc1nc(-c2ccccc2)nc2c1oc1ccccc12)C(=O)O | 4 |
| CCc1ccccc1NC(=O)c1ccoc1C | 0 |
| COc1ccc(NS(=O)(=O)c2ccc(N)cc2)nn1 | 1 |
| Cn1c(=O)n(C)c2cc(CNc3ccc(N4CCOCC4)c(C(=O)O)c3)ccc21 | 11 |
| COc1ccc2c(C)nc(Nc3nc(C)cc(C)n3)nc2c1 | 6 |
| Cc1ccccc1NC(=O)CSc1nnc(Cc2cccn2C)n1-c1ccc(F)cc1 | 0 |
| O=C(Nc1ccccc1C(=O)NCC1CCCO1)c1ccco1 (stereo not given) | 1 |
